TDP1 cell CPT: qHTS for Inhibitors of human tyrosyl-DNA phosphodiesterase 1 (TDP1): qHTS in cells in presence of CPT. chicken DT40 Tdp1-/-;hTDP1 cells + 20 nM CPT, ATP luminescence, 48 h. 420,000 compounds, 12% hits. AID 686979, 2013. Potency, µM (doses to about 46.2 µM), without a hit: at the highest dose activity change, negative = growth inhibition, hits mostly inhibitors; also: % is scaled to controls: 0 for no effect and ±100 for the full control effect; nearly all actives have a fitted effect of over 55% in size
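Chicken DT40 Tdp1-/- cells complemented with human TDP1, 400 cells/well, exposed to compounds plus 20 nM camptothecin for at least 48 h at 37 C; viability read as ATP content by CellTiter-Glo luminescence.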
DT40 TDP1 no CPT: qHTS for Inhibitors of human tyrosyl-DNA phosphodiesterase 1 (TDP1): qHTS in cells in absence of CPT | DT40 Tdp1-/- hTDP1 cells, no CPT, ATP luminescence, 48 h | Potency, µM (doses to about 46.2 µM), without a hit: at the top dose activity change, negative = growth inhibition, actives largely listed as inhibitors | 420,000 compounds, 15% hits; also: % is scaled to controls: 0 for no effect and ±100 for the full control effect; nearly all actives have a fitted effect of over 55% in size
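Compound effects on proliferation are scored in DT40 Tdp1-/-;hTDP1 cells in the absence of CPT. ATP levels (CellTiter-Glo luminescence) are recorded after a ≥48 hr, 37 °C incubation.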
S2 tox: Viability Counterscreen for Primary qHTS for Inhibitors of ATXN expression; S2 cells (HEK-293 line with an ATXN2-luciferase reporter) viability, CellTiter-Fluor protease fluorescence, 24 h; Potency, µM (highest dose often 56.7 µM), most hits filed as cytotoxic; 400,000 compounds, 0.49% hits; AID 651635, 2014; also: nearly all actives have a fitted effect of over 40% in size
HepG2 tox-1: qHTS for Inhibitors of TGF-b: Cytotox Counterscreen | HepG2 CAGA-GFP viability, ATP luminescence, 18 h | Potency, µM (titrated, usually from 46.1 µM), for inactives: top-dose activity change, negative = cytotoxicity, actives largely listed as cytotoxic | 410,000 compounds, 0.76% hits
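HepG2 CAGA-GFP cells (1000/well, DMEM with 1% FBS) received compound, then TGF-beta at 500 pg/mL final, and were incubated 18 hours at 37 degrees C. Viability was read by CellTiter-Glo luminescence. Media-only wells were set as complete cell-killing and DMSO as no toxicity.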
TGFb inhibitor: qHTS for Inhibitors of TGF-b; HepG2 CAGA-GFP TGF-b/SMAD3 reporter, GFP fluorescence, 18 h; TGF-beta stimulated, 500 pg/mL final; Potency, µM (titrated, usually from 46.1 µM), inactives show top-dose activity, negative = inhibition, hits mostly inhibitors; 410,000 compounds, 1.2% hits; also: % is scaled to controls: 0 for no effect and ±100 for the full control effect; nearly all actives have a fitted effect of over 65% in size
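Using HEPG2 CAGA-GFP reporter cells at 1000 cells/well, we pinned test compounds, stimulated with recombinant TGF-beta (500 pg/mL final) and measured total well GFP after 18 h.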
ATXN2 expr inh: Primary qHTS for Inhibitors of ATXN expression; HEK-293 ATXN2-luciferase reporter, luminescence, 24 h; Potency, µM (doses to about 57 µM), inactives show top-dose activity change, negative = inhibition, actives largely listed as inhibitors; 360,000 compounds, 0.72% hits; also: % is scaled to controls: 0 for no effect and ±100 for the full control effect; nearly all actives have a fitted effect of over 55% in size
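qHTS (up to 57 uM final) was run with 24 h compound exposure of reporter cells at 37 °C. Each well was multiplexed: SteadyGlo luminescence measured ATXN2-luciferase expression after a fluorogenic Gly-Phe-AFC viability readout (25 uM final).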
TGFb CAGA inh: qHTS for Inhibitors of TGF-b: Confirmation of Cherry Picks; shares compounds with TGFb inhibitor; HepG2 CAGA-GFP TGF-b reporter, GFP fluorescence, 18 h; cells stimulated with TGF-beta, 500 pg/mL; Potency, µM (doses to about 46.1 µM), inactives show at the highest dose activity, negative = inhibition, hits mostly inhibitors; 1,600 compounds, 63% hits; also: % is scaled to controls: 0 for no effect and ±100 for the full control effect; nearly all actives have a fitted effect of over 65% in size
HepG2 tox-2: qHTS for Inhibitors of TGF-b: Cytotox Counterscreen for Cherry Picks; shares compounds with TGFb inhibitor; HepG2 CAGA-GFP viability, ATP luminescence, 18 h; cells stimulated with TGF-beta, 500 pg/mL; Potency, µM (highest dose often 46.1 µM), inactives show at the highest dose activity, negative = cytotoxicity, actives largely listed as inhibitors; 1,600 compounds, 27% hits; also: % is scaled to controls: 0 for no effect and ±100 for the full control effect; nearly all actives have a fitted effect of over 70% in size
TGFb CCL64 inh: qHTS for Inhibitors of TGF-b: CCL64 Cells Orthogonal Assay for Cherry Picks; shares compounds with TGFb inhibitor; CCL64 CAGA-GFP reporter, TGF-b stimulated, GFP fluorescence, 18 h; Potency, µM (titrated, usually from 46.1 µM), for inactives: at the top dose activity, negative = inhibition, most hits filed as inhibitors; 1,600 compounds, 41% hits; AID 720536, 2013; also: nearly all actives have a fitted effect of over 65% in size
TGFb COP inh: qHTS for Inhibitors of TGF-b: Hit Validation in HepG2 Cells using COP promoter; shares compounds with TGFb inhibitor; 1,600 compounds, 3% hits; HepG2 COP-GFP TGF-b reporter, GFP fluorescence, 18 h; cells stimulated by added recombinant TGF-beta; Potency, µM (top dose mostly 46.1 µM), without a hit: at the highest dose activity, negative = inhibition, hits mostly inhibitors; also: nearly all actives have a fitted effect of over 70% in size
The depositor's hits bear a star; i = inactive; ? = inconclusive; . = not tested or not shown; ! = not active in a repeat. Compounds with a hit are over-represented: about 17% of the library has one in this group of screens. Calls follow the shape of the dose curve; as a rule, active = well fitted curve in the direction sought with a large enough effect; inconclusive = small, poorly fitted or top-dose-only effect, or another doubt; inactive = no such curve, though single readings can be large; an effect the other way counts as inactive or inconclusive. Potency is read from the fitted curve at half-maximal effect.

SMILES	TDP1 cell CPT	DT40 TDP1 no CPT	S2 tox	HepG2 tox-1	TGFb inhibitor	ATXN2 expr inh	TGFb CAGA inh	HepG2 tox-2	TGFb CCL64 inh	TGFb COP inh
COc1ccc(C(c2nnnn2-c2ccc(OC)cc2)N2CCC(n3c(=O)[nH]c4ccccc43)CC2)cc1 (configuration not stated)	18µM*	9.2µM*	?	-2%	11µM*	?	16µM*	-27%	13µM*	51%
CC(=O)c1cn(Cc2ccc(F)cc2)c2ccccc12	21µM*	18µM*	i	-25%	?	-27%	9.2µM*	4.1µM*	3%	17%
CC(=O)[C@@H]1CC[C@H]2[C@H]3CC[C@H]4C[C@@H](O)CC[C@]4(C)[C@@H]3C(=O)C[C@@]12C	.	.	i	.	.	.	.	.	.	.
COC(=O)C1=C(c2ccc3ccccc3c2)C[C@@H]2CC[C@H]1N2C(=O)N1CCOCC1	?	5.8µM*	i	-29%	13µM*	0%	?	-5%	5%	1%
Cc1ccc(Cn2cccc(C(=O)Nc3cc(C)on3)c2=O)cc1	-24%	-5%	i	-21%	-5%	8%	.	.	.	.
CCCC[C@H](CN(N=O)[C@@H](Cc1ccccc1)CN(C)N=O)N(CCc1ccccc1)N=O	?	?	i	-6%	-25%	-5%	.	.	.	.
C#C[C@@]1(O)CC[C@@H]2[C@@H]3CCC4=CC(=O)CC[C@@]4(C)[C@H]3CC[C@]21C	.	.	i	.	.	.	.	.	.	.
COc1ccc(-c2c3c(nc4sc5c(Cl)nc(C)nc5c24)CCC3)cc1	3%	-9%	?	1%	3%	-32%	.	.	.	.
COC(=O)C1=C(c2ccc(-c3ccccc3)c(F)c2)C[C@@H]2CC[C@H]1N2C(=O)N1CCC(C)CC1	7.3µM*	4.6µM*	?	0%	4.5µM*	-35%	7.3µM*	?	9.2µM*	18%
O=P1(Nc2ccc(F)cc2)COc2ccccc2OC1	4%	-6%	i	-9%	0%	2%	.	.	.	.
COc1cccc(CC(=O)N(C)C2CCCN(Cc3ccccc3F)C2)c1 (configuration not stated)	-22%	?	i	-9%	24%	4%	.	.	.	.
CCNC(=O)[C@H]1O[C@@H](n2cnc3c(N)ncnc32)[C@H](O)[C@@H]1O	-7%	-1%	i	14%	-15%	9%	.	.	.	.
CCN(CCCl)c1cc(CN(C)C)cc(NC(=O)c2ccc(C(=O)Nc3cc(CN(C)C)cc(N(CC)CCCl)c3)cc2)c1	0.18µM*	0.18µM*	.	-104%	4µM*	0.71µM*	1µM*	1µM*	1µM*	?
CCCC(=O)c1ccc(CP(=O)(OCC)OCC)o1	1%	9%	i	51%	0%	-26%	.	.	.	.
CSCCC(c1nnnn1C1CCCCC1)N1CCC(n2c(=O)[nH]c3ccccc32)CC1 (configuration not stated)	18µM*	9.2µM*	?	-2%	14µM*	?	26µM*	-20%	-31%	-1%
NC(=O)c1c(Br)n(C2OC(CO)C(O)C2O)c2ncnc(N)c12 (configuration not stated)	2.1µM*	1.8µM*	?	-18%	1.4µM*	21µM*	2.1µM*	?	?	20%
Cc1cc(C)n(-c2nc3nonc3nc2Nc2cccc(C)c2C)n1	?	?	i	2%	10%	.	.	.	.	.
N#Cc1cn(C2OC(CO)C(O)C2O)c2ncnc(N)c12 (configuration not stated)	0.015µM*	0.015µM*	?	-36%	0.1µM*	?	0.23µM*	0.15µM*	0.1µM*	12%
CCOC(=O)c1c(N)n(CCCOC(=O)c2ccco2)c2nc3ccccc3nc12	12µM*	13µM*	i	3.5µM*	2.8µM*	?	4.1µM*	5.2µM*	23µM*	5.8µM*
NC(=O)c1cn(C2OC(CO)C(O)C2O)c2ncnc(N)c12 (configuration not stated)	0.0082µM*	0.016µM*	.	-47%	0.11µM*	0.28µM*!	0.092µM*	0.065µM*	0.23µM*	-12%
Cc1ccc(C)c(CN2C(=O)c3ccccc3S(=O)(=O)c3ccc(C(=O)N4CCCCCC4)cc32)c1	?	?	.	-9%	.	.	.	.	.	.
Cc1ccc(S(=O)(=O)N(C)C[C@@H]2Oc3ncc(Br)cc3C(=O)N([C@H](C)CO)C[C@@H]2C)cc1	?	?	i	17%	-15%	-12%	.	.	.	.
